The source made the active and inactive calls. Rule for the calls: active = hit-call score of the fitted dose curve at least 0.9, where 1 is the maximum; inactive = score below 0.9.
test: APR_HepG2_MicrotubuleCSK_1hr: Apredica 1-hour HepG2 Assay for Microtubule CSK Stabilty (AID 2282669); conditions: HepG2 microtubule cytoskeleton imaging, actives raise or lower the signal
Method: APR_HepG2_1hr is a cell-based, multiplexed-readout assay that uses HepG2, a human liver cell line, with measurements taken at 1 hour after chemical dosing in a 384-well plate.APR_HepG2_MicrotubuleCSK_1hr is one of 10 assay component(s) measured or calculated from the APR_HepG2_1hr assay. It is designed to make measurements of protein conformation, a form of conformation reporter, as detected with fluorescence intensity signals by HCS Fluorescent Imaging technology.Data from the assay component APR_HepG2_MicrotubuleCSK_1hr was analyzed into 1 assay endpoint. This assay endpoint, APR_HepG2_MicrotubuleCSK_1hr, was analyzed with bidirectional fitting relative to DMSO as the negative control and baseline of activity. Using a type of conformation reporter, measures of protein for gain or loss-of-signal activity can be used to understand the signaling at the cellular-level. Furthermore, this assay endpoint can be referred to as a primary readout, because this assay has produced multiple assay endpoints where this one serves a signaling function. To generalize the intended target to other relatable targets, this assay endpoint is annotated to the cell morphology intended target family, where the subfamily is cell conformation.
Cells were treated with dimethyl sulfoxide (DMSO) as a solvent control at a final concentration of 0.5% v/v or with compounds in DMSO with a resulting final DMSO concentration of 0.5% v/v. Compound treatment was done at concentrations of 0.39, 0.78, 1.56, 3.12, 6.24, 12.5, 25, 50, 100, and 200 uM in duplicate on each plate. Cells were treated with compounds for 1, 24, or 72 hr. Carbonyl […] m-chloro-phenylhydrazone (CCCP) and taxol were used as positive controls for mitochondrial function and cytoskeletal stability, respectively; DMSO served as the negative control for this experiment. Cells were fixed by the direct addition of 50 uL formaldehyde in Hank's Balanced Salt Solution (HBSS) to a final concentration of 3.7%. After incubation in the fixation medium for 30 min at room temperature (293-298 K), cells were rinsed twice with HBSS and treated with cell permeabilization buffer (16 uL of 0.5% Triton X-100) for 10 min at room temperature (293-298 K) before labeling. For mitochondrial membrane potential and mitochondrial measurements, pre-fixed cells were incubated with 50 uL of MitoTracker Red CMXRos (Invitrogen) at a concentration of 250 nM for 30 min before fixation. In the remaining cases, post-fixed cells were labeled by incubation with a multiplexed mixture of primary antibodies in HBSS for 60 min at room temperature (293-298 K) to detect immunoreactivity of c-Jun (1:500), phospho-histone H3 (1:100), phospho-histone H2A.x (1:200), p53 (1:400), alpha-tubulin (1:200) and Hoechst 33342 (2 ug/mL). Cells were labeled for multiplexed imaging on two separate plates: a) Hoechst 33342, MitoTracker Red, phospho-histone H3, and alpha-tubulin, and b) Hoechst 33342, phospho-histone H2A.x, and c-Jun. A final rinse with HBSS (50 uL) was performed before analysis. The primary and secondary antibodies for the proteins were phospho-histone H3 (rabbit anti-phospho-histone H3 and FITC-donkey anti-rabbit IgG), phospho-histone H2A.x (mouse anti-phospho-histone H2A.x and FITC-donkey anti-mouse IgG), c-Jun (rabbit anti-phospho-c-Jun and Cy3-donkey anti-rabbit IgG), p53 (sheep anti-p53 and Cy5-donkey anti-sheep IgG), alpha-tubulin (mouse anti-alpha-tubulin and Cy5-donkey anti-mouse IgG). These antibodies are available as the CellCiphr HepG2 assay kit (Millipore).Digital images of each well were captured using a Cellomics ArrayScan VTI (Thermo Scientific Cellomics) (0.8 NA objective, 0.63x optical coupler, and XF-93 filter set) at 20x magnification. The images were acquired using the autofocus feature of the ArrayScan instrument, which entails the following steps. First, the camera focuses on channel 1 (Hoechst 33342), where nuclei are identified. Second, a Z offset of 1 um is used for capturing mitochondria (MitoTracker Red). […]

| Structure (SMILES) | outcome | AC50 |
| --- | --- | --- |
| O=[N+]([O-])c1cc(C(F)(F)F)c(Cl)c([N+](=O)[O-])c1Nc1ncc(C(F)(F)F)cc1Cl | inactive |  |
| CCCOc1nn(C(=O)NS(=O)(=O)c2ccccc2C(=O)OC)c(=O)n1C | inactive |  |
| Cc1cc(C2CC2)nc(Nc2ccccc2)n1 | inactive |  |
| CCCCOC(=O)[C@@H](C)Oc1ccc(Oc2ccc(C#N)cc2F)cc1 | inactive |  |
| C#CCC1=C(C)C(OC(=O)C2C(C=C(C)C)C2(C)C)CC1=O (stereo not given) | inactive |  |
| CCOP(=O)(SC(C)CC)N1CCSC1=O (stereo not given) | inactive |  |
| C[Si](Cn1cncn1)(c1ccc(F)cc1)c1ccc(F)cc1 | inactive |  |
| CCOP(=S)(OCC)Oc1cc(C)nc(C(C)C)n1 | inactive |  |
| CCC(CC)Nc1c([N+](=O)[O-])cc(C)c(C)c1[N+](=O)[O-] | inactive |  |
| N#CSCSC#N | inactive |  |
| COc1cc(OC)nc(Sc2cccc(Cl)c2C(=O)O)n1 | inactive |  |
| CCCCSP(=O)(SCCCC)SCCCC | inactive |  |
| C=C(C)[C@H]1Cc2c(ccc3c2O[C@@H]2COc4cc(OC)c(OC)cc4[C@@H]2C3=O)O1 |  | 4.74 µM (active) |
| CC(C1CC1)C(O)(Cn1cncn1)c1ccc(Cl)cc1 (stereo not given) | inactive |  |
| CCc1cnc(C2=NC(C)(C(C)C)C(=O)N2)c(C(=O)O)c1 (stereo not given) | inactive |  |
| CC(C)N(C(=O)SCC(Cl)=C(Cl)Cl)C(C)C | inactive |  |
| CCOP(=O)(OCC)Oc1cc(C)nc(C(C)C)n1 | inactive |  |
| CCOP(=S)(OCC)Oc1ccc2c(C)c(Cl)c(=O)oc2c1 | inactive |  |
| C[N+]1(C)CCCCC1 | inactive |  |
| CNC(=O)ON=C(C)SC | inactive |  |

| Structure (SMILES) | outcome | AC50 |
| --- | --- | --- |
| COc1ccc(C(=CC(=O)N2CCOCC2)c2ccc(Cl)cc2)cc1OC | inactive |  |
| CCOC(=O)CC(SP(=O)(OC)OC)C(=O)OCC (stereo not given) | inactive |  |
| CCOC(=O)COc1cc(-c2nn(C)c(OC(F)F)c2Cl)c(F)cc1Cl | inactive |  |
| CCC(=NOC/C=C/Cl)C1=C(O)CC(C2CCOCC2)CC1=O (stereo not given) | inactive |  |
| CC(C)[C@H](C(=O)O[C@H](C#N)c1cccc(Oc2ccccc2)c1)c1ccc(Cl)cc1 | inactive |  |
| COP(=O)(OC)OC(Br)C(Cl)(Cl)Br (stereo not given) | inactive |  |
| CCOP(=S)(OCC)SCCSCC | inactive |  |
| CCc1cccc(C)c1N(C(=O)CCl)C(C)COC (stereo not given) | inactive |  |
| CCCCN(CC)c1c([N+](=O)[O-])cc(C(F)(F)F)cc1[N+](=O)[O-] | inactive |  |
| CCOP(=O)(NC(C)C)Oc1ccc(SC)c(C)c1 (stereo not given) | inactive |  |
| CCOP(=S)(OCC)OC(Cl)C(Cl)(Cl)Cl (stereo not given) | inactive |  |
| CCC(=O)Nc1ccc(Cl)c(Cl)c1 | inactive |  |
| CNC(=O)Oc1cccc2c1OC(C)(C)O2 | inactive |  |
| COP(=O)(OC)C(O)C(Cl)(Cl)Cl (stereo not given) | inactive |  |
| CSC1=N[C@@](C)(c2ccccc2)C(=O)N1Nc1ccccc1 | inactive |  |
| COP(=O)(NC(C)=O)SC (stereo not given) | inactive |  |
| COc1cccc(C(=O)NN(C(=O)c2cc(C)cc(C)c2)C(C)(C)C)c1C | inactive |  |
| CNC(=O)ON=C(SC)C(=O)N(C)C | inactive |  |
| CCCOCC(=Nc1ccc(Cl)cc1C(F)(F)F)n1ccnc1 | inactive |  |
| CN1COCN(Cc2cnc(Cl)s2)C1=N[N+](=O)[O-] | inactive |  |

— PubChem BioAssay (EPA / NIEHS)
